Rows were chosen to be rich in hits. Some 2.4% of all compounds tested hit in one or more screens of this group.
D2 ag-1 – human D2 receptor agonism in beta-arrestin assay; 0.084% of 360,000 active; P14416; AID 624465; DiscoveRx PathHunter D2 beta-arrestin, luminescence, 90 min; 100% = 57 uM dopamine signal; activation, % (test concentration not listed); in the data active means activation above about 40%; inconclusive means between about 15% and that limit
Target sequence (P14416 whole entry, looked up): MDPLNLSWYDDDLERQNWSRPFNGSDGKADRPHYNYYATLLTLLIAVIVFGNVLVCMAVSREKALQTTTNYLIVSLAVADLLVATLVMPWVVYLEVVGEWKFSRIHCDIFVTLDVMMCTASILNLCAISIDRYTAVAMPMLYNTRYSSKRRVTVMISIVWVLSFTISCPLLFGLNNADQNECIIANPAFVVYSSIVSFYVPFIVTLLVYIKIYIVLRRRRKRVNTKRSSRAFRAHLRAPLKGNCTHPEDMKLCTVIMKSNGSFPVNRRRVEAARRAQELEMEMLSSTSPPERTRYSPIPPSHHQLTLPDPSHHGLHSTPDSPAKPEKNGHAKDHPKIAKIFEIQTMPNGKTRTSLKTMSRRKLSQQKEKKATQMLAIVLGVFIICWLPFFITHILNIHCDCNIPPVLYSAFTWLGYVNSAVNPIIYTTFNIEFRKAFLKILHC
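DiscoveRx PathHunter D2 beta-arrestin cells (2,100/well) attached overnight, then compound-stimulated 90 min at 37 C in HBSS/10 mM HEPES/0.1% Tween-20 buffer; beta-galactosidase complementation read by luminescence after 1 h at ambient temperature. Dopamine 57 uM final (EC100) as control.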
D2 ag-2 – activates the human D2 dopamine receptor. P14416. 0.53% of 340,000 active. activation, % at 2 µM. HEK293 T-REx D2 cells, calcium flux agonist mode;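 active means activation over 3 SD above normal in the single-dose calcium agonist read, cut at about 30% in these data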
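In this primary screen, compounds producing a positive calcium signal within 180 s of addition to tetracycline-induced, force-coupled HEK293 Trex D2 cells are flagged; cells are dye-loaded with a no-wash calcium kit beforehand.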
D2 PAM-1 – positively modulates the human D2 dopamine receptor allosterically | P14416 | HEK293 T-REx D2, calcium flux, EC20 dopamine potentiation | potentiation, % at 10 µM | 0.34% of 340,000 active;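 active means potentiation over 3 SD above the plate norm, cut at about 30% in these data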
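Tetracycline-induced Hek293 Trex D2 cells, force-coupled to calcium, loaded with no-wash calcium dye. Compound added with 180 s kinetic read for agonism, then EC20 dopamine and a further 180 s read for potentiation.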
D2 PAM-2 – positive allosteric modulators of human D2 dopamine receptor. P14416. DiscoveRx D2 beta-arrestin cells, luminescence, 90 min; 100% = 57 uM dopamine signal. potentiation, % (concentration not given with the values). 0.23% of 360,000 active; in the data active means potentiation above about 50%; inconclusive means mostly about 30% to 49%
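PathHunter D2 cells, attached overnight at 37 deg C, received compound in DMSO plus dopamine at EC20 (50 nM final) for 90 min at 37 deg C. Beta-arrestin recruitment was read as luminescence after 1 h with detection reagent at ambient temperature.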
D2 antag – D2 dopamine receptor (human) antagonism. P14416. HEK293 TREx D2 cells, calcium flux, dopamine EC80. inhibition, % at 10 µM. 2% of 340,000 active; in the data active means inhibition above about 30%; inactive means below that, where a call was filed
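Cells plated overnight at 30 C with tetracycline; no-wash calcium dye, 30–90 min RT; 10 s baseline; compound pinned; 180 s read; EC80 dopamine added; another 180 s read.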
Large screens that a line does not name were inactive.

CCCn1c(Nc2nc3ccccc3n2C)nc2ccccc21	none
CC(CCc1ccccc1)N1CCN(Cc2ccccc2)CC1 (stereo unspecified)	D2 antag 61
Cc1ccc(SCC(=O)Nc2ccc(N3CCN(C)CC3)c(F)c2)c(C)c1	D2 PAM-2 57.4
O=C(C1COc2ccccc2O1)N1CCCCC1 (stereo unspecified)	D2 antag 51.3
CC1CCN(Cc2c(C(=O)N/N=C/c3cc(Br)ccc3O)nnn2-c2nonc2N)CC1	none
CC(C)Cc1nn2c(=O)cc(COC(=O)c3ccc(NC(=O)C4CCCCC4)cc3)nc2s1	none (no result: D2 ag-1, D2 ag-2, D2 PAM-2, D2 antag)
Cc1cc(C(N)=O)c2ccccc2n1	D2 antag 50
CCOC(=O)Cn1c(=O)oc2cc(S(=O)(=O)Nc3ccccc3F)ccc21	none (no result: D2 ag-1, D2 ag-2, D2 PAM-2, D2 antag)
CC(C)CN(C(=O)c1cccc(S(=O)(=O)N2CCN(c3ccc(F)cc3)CC2)c1)C1CCS(=O)(=O)C1 (stereo unspecified)	D2 antag 35
Cc1ccc2c(c1)N(C(=O)N1CCC(C(=O)NCCC3=CCCCC3)CC1)CC(C)O2 (stereo unspecified)	none (no result: D2 ag-1, D2 PAM-2, D2 antag)
Cc1ccc(C2c3[nH]c4ccccc4c3CCN2C(=O)CCc2ccccc2)cc1 (stereo unspecified)	none (no result: D2 ag-1, D2 PAM-2, D2 antag)
O=C(N/N=C\c1c(O)ccc2ccccc12)c1cncc(Br)c1	D2 ag-2 66
Cc1ccc2c(c1)c(=O)c(Br)c(C)n2Cc1ccccc1	D2 antag 56
COc1ccc(C(=O)O/N=C(\N)Cc2ccc(Cl)c(Cl)c2)cc1OC	D2 ag-1 inconclusive, D2 PAM-2 118
O=[N+]([O-])c1ccccc1/C=C/CN1CCCCC1	D2 antag 36
O=S(=O)(c1ccc(-c2csc(-c3cccnc3)n2)cc1)N1CCCCC1	D2 antag 36.7
O=C(O)CCn1c(SCc2ccccc2)nc2ccccc21	none
CCOC(=O)C1CCN(C(=O)COC(=O)c2ccc([N+](=O)[O-])o2)CC1	D2 ag-1 inconclusive
Cc1cccc(CSc2nc3ccccc3c(=O)n2C)c1	D2 antag 35
O=C(Nc1cccc(C(F)(F)F)c1)c1cc2c(s1)-c1ccccc1OC2	D2 antag 40
COCCN1C=C(C(=O)OC)C(c2cc(Br)c(OC)c(OC)c2)C(C(=O)OC)=C1	D2 PAM-1 34
O=C(NCCSc1c(-c2ccc(Br)cc2)[nH]c2ccccc12)c1ccc(S(=O)(=O)N2CCOCC2)cc1	none (no result: D2 ag-1, D2 PAM-2, D2 antag)
COc1cc(CNCCCN2CCOCC2)ccc1OCC(=O)NC(C)(C)C	none
CCN(Cc1ccccc1)C(=O)C1CCN(Cc2ccc(SC)cc2)CC1	D2 antag 81
COc1ccc(C(=O)NCc2nnnn2-c2ccc(C)c(C)c2)cc1	none (no result: D2 ag-1, D2 PAM-2, D2 antag)
COc1ccc(C2Nc3ccccc3C(=O)N2NS(=O)(=O)c2ccccc2)cc1 (stereo unspecified)	D2 antag 39
COc1cccc(NC(=O)C2CCN(S(=O)(=O)c3c(C)noc3/C=C/c3cccs3)CC2)c1	none (no result: D2 ag-1, D2 PAM-2, D2 antag)
Cc1ccc(S(=O)(=O)N(C)C)cc1NC(=S)N1CCc2ccccc21	D2 antag 55
CCN1/C(=C/C(C)=O)Sc2ccc(OC)cc21	none (no result: D2 ag-2, D2 PAM-1, D2 antag)
COc1ccc2c(c1)c(=O)c(S(=O)(=O)c1ccccc1)cn2CC(=O)Nc1ccc(C)c(Cl)c1	none (no result: D2 ag-1, D2 PAM-2, D2 antag)
CCOC(=O)N1CCC(NCCNC(=O)c2ccc(Cl)cc2)CC1	D2 antag 59.1
CCOC(=O)C1=C(Cn2cnc3ccccc32)NC(=O)NC1c1cc(C)ccc1C (stereo unspecified)	D2 ag-1 inconclusive, D2 PAM-2 inconclusive
COc1ccc(C2N(S(=O)(=O)c3ccc(C)cc3)CCN2S(=O)(=O)c2ccc(C)cc2)cc1	D2 antag 36
CCCCCn1c(=O)[nH]c2cc(C(=O)N3CCN(Cc4ccc5c(c4)OCO5)CC3)ccc2c1=O	D2 ag-2 37.7
COc1ccccc1N1CCN(CCC(=O)Nc2cccc(Cl)c2)CC1	D2 ag-2 36.0, D2 antag 96.2
CCCS(=O)(=O)N1CCC(C(=O)NCCOC)CC1	none (no result: D2 ag-1, D2 PAM-2, D2 antag)
O=C(c1c[nH]c2ccccc12)N1CCOCC1	none
COc1cc(C2NC(=O)N(C)C3=C2C(=O)N(c2ccccc2)C3)ccc1O (stereo unspecified)	none (no result: D2 ag-1, D2 PAM-2, D2 antag)
COc1ccc(S(=O)(=O)N(CCc2ccccc2)CC(=O)NCc2ccc(C)cc2)cc1	none (no result: D2 ag-1, D2 PAM-2, D2 antag)
CC(=O)NC(CC(=O)NC(C)c1ccc(Cl)cc1Cl)c1ccccc1 (stereo unspecified)	D2 antag 34
COc1cccc(NC(=O)CN(C)C(=O)CSc2nc(C)cc(C)n2)c1	D2 antag 41
Cn1c(SCC(=O)NCc2ccc(F)cc2)ncc(C(=O)Nc2ccccc2)c1=O	D2 antag 32.1
CC(C)CCn1c(-c2nonc2N)nc2ccccc21	D2 PAM-1 32.8
Cc1ccc(NC(=O)CN(C)C(=O)COc2cc(F)ccc2[N+](=O)[O-])cc1	D2 antag 62
COc1ccc(-c2c(C)[nH]n3c(=O)c(Cc4ccccc4)c(C)nc23)cc1OC	D2 antag 34.9
CCOc1ccc(/C=N/OCC(=O)NCc2ccc3c(c2)OCO3)cc1OC	D2 antag 32
COc1cccc(NC(=O)CCc2nnc3n(CC(C)C)c(=O)c4ccccc4n23)c1	none (no result: D2 ag-1, D2 PAM-2, D2 antag)
Cc1ccc(C(=O)NCC(c2ccco2)N2CCCCC2)s1 (stereo unspecified)	D2 antag 36
O=c1c(Cc2ccc(F)cc2)c(O)ccn1Cc1ccc(Cl)cc1Cl	D2 antag 44.2
Cc1nc2c(-c3ccc(Cl)cc3)c(C)[nH]n2c(=O)c1Cc1ccccc1	none
O=C(Cn1cc(C(=O)C(F)(F)F)c2ccccc21)N1CCCCCC1	none (no result: D2 ag-1, D2 ag-2, D2 PAM-2, D2 antag)
CCn1cc(/C=N/NC(=O)c2cc3c(ccc4ccccc43)o2)c2ccccc21	D2 PAM-1 35, D2 PAM-2 inconclusive
COc1ccc(Cl)cc1S(=O)(=O)NC1CC(C)(C)NC(C)(C)C1	none (no result: D2 ag-2, D2 antag)
Cc1oc2ccc(OS(C)(=O)=O)cc2c1C(=O)OC(C)C	none (no result: D2 PAM-1)
CCCS(=O)(=O)Nc1cc(-c2cn3cccc(C)c3n2)ccc1C	none (no result: D2 ag-1, D2 PAM-2, D2 antag)
COc1ccc(F)cc1S(=O)(=O)NC1CC(C)(C)NC(C)(C)C1	D2 PAM-1 35
COc1ccc(N2CCN(C(=O)C3CCN(S(=O)(=O)c4cccc5nonc45)CC3)CC2)cc1	none (no result: D2 ag-1, D2 PAM-2, D2 antag)
C=CCc1ccc(OCC(O)CN2CCN(c3ccccc3OC)CC2)c(OC)c1 (stereo unspecified)	none
Cc1cc(-c2ccc(C)c(S(=O)(=O)NCCCN3CCCCCC3)c2)on1	D2 antag 33.7
CCOc1cc(C2c3c(oc4ccccc4c3=O)C(=O)N2Cc2ccc3c(c2)OCO3)ccc1O (stereo unspecified)	none (no result: D2 ag-1, D2 PAM-2, D2 antag)
CCCCCOc1ccccc1CN1C(=O)C(=O)c2cc(C)ccc21	none (no result: D2 ag-1, D2 PAM-2, D2 antag)
